Results as given in publication PMC5540273 (PLoS ONE, 2017).
“And” between values parts separate entries of the source, which are not always exact repeats. Equal values may be shown once. Read-outs that look alike come from different tables or passages of the source.

How the values were obtained:
TAOK3 = conditions: concentration: 1 μM, replicates: in singlicate; n = 1
TBK1 = conditions: n = 1
TEC = conditions: concentration: 1 μM, replicates: in singlicate; n = 1
TESK1 = conditions: concentration: 1 μM, replicates: in singlicate; n = 1
TGFBR1 = conditions: n = 1
TGFBR2 = conditions: concentration: 1 μM, replicates: in singlicate; n = 1
TIE1 = conditions: n = 1
TIE2 = tested on: T1, TIE2; conditions: concentration: 1 μM, replicates: in singlicate; n = 1
T1 construct: gene TEK

TLK1 = conditions: n = 1
TLK2 = conditions: concentration: 1 μM, replicates: in singlicate; n = 1
TNIK = conditions: concentration: 1 μM, replicates: in singlicate; n = 1
TNK1 = conditions: concentration: 1 μM, replicates: in singlicate; n = 1
TNK2 = conditions: n = 1
TNNI3K = conditions: n = 1
TRKA = tested on: T2, TRKA; conditions: concentration: 1 μM, replicates: in singlicate; n = 1
T2 construct: gene NTRK1

TRKB = conditions: n = 1
TRKC = tested on: T3, TRKC; conditions: n = 1
T3 construct: gene NTRK3

TRPM6 = conditions: n = 1
TSSK1B = conditions: n = 1
TSSK3 = conditions: n = 1
[1] = concentration: 1 μM, replicates: in singlicate
[2] = concentration: 1 μM,replicates: in singlicate, 1 µM
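Note: KINOMEscan kinase panel screen.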

For CCn1c(-c2cccnc2O)nc2cnccc21 [SB-736715], the “%Inh” value (TAOK3) was 0%, the “%Inh” value (TBK1; [1]) was 0% and the “%Inh” value (TEC) was 0%. The “%Inh” value (TESK1) was 0%, the “%Inh” value (TGFBR1; [1]) was 0% and the “%Inh” value (TGFBR2) was 0%. The “%Inh” value (TIE1; [1]) was 0%, the “%Inh” value (TIE2) was 6% and the “%Inh” value (TLK1; [1]) was 0%. The “%Inh” value (TLK2) was 0%, the “%Inh” value (TNIK) was 0% and the “%Inh” value (TNK1) was 8%. For the same compound, the “%Inh” value (TNK2; [1]) was 0%, the “%Inh” value (TNNI3K; [1]) was 0% and the “%Inh” value (TRKA) was 0%. The “%Inh” value (TRKB; [1]) was 3%, the “%Inh” value (TRKC; [1]) was 0% and the “%Inh” value (TRPM6; [1]) was 0%. For the same compound, the “%Inh” value (TSSK1B; [1]) was 0% and the “%Inh” value (TSSK3; [1]) was 0%.
Cn1ccc2ncnc(Oc3cccc(C(=O)Nc4ccccc4)c3)c21 was tested, and the “%Inh” value (TAOK3) was 0%, the “%Inh” value (TBK1; [1]) was 0% and the “%Inh” value (TEC) was 11%. The “%Inh” value (TESK1) was 0%, the “%Inh” value (TGFBR1; [1]) was 8% and the “%Inh” value (TGFBR2) was 0%. For the same compound, the “%Inh” value (TIE1; [1]) was 0%, the “%Inh” value (TIE2) was 0% and the “%Inh” value (TLK1; [1]) was 5%. The “%Inh” value (TLK2) was 7%, the “%Inh” value (TNIK) was 16% and the “%Inh” value (TNK1) was 3%. The “%Inh” value (TNK2; [1]) was 9%, the “%Inh” value (TNNI3K; [1]) was 1% and the “%Inh” value (TRKA) was 21%. The “%Inh” value (TRKB; [1]) was 0%, the “%Inh” value (TRKC; [1]) was 0% and the “%Inh” value (TRPM6; [1]) was 0%. The “%Inh” value (TSSK1B; [1]) was 9% and the “%Inh” value (TSSK3; [1]) was 0%.
In the case of COc1ccc(C2=C(Nc3cccc(C(=O)O)c3)C(=O)NC2=O)cc1 [SB-390765], the “%Inh” value (TAOK3) is reported as 23%, the “%Inh” value (TBK1; [1]) is reported as 11% and the “%Inh” value (TEC) is reported as 10%. For the same compound, the “%Inh” value (TESK1) was 12%, the “%Inh” value (TGFBR1; [1]) was 1% and the “%Inh” value (TGFBR2) was 0%. The “%Inh” value (TIE1; [1]) was 7%, the “%Inh” value (TIE2) was 21% and the “%Inh” value (TLK1; [1]) was 1%. For the same compound, the “%Inh” value (TLK2) was 0%, the “%Inh” value (TNIK) was 0% and the “%Inh” value (TNK1) was 5%. For the same compound, the “%Inh” value (TNK2; [1]) was 6%, the “%Inh” value (TNNI3K; [1]) was 0% and the “%Inh” value (TRKA) was 47%. For the same compound, the “%Inh” value (TRKB; [1]) was 0%, the “%Inh” value (TRKC; [1]) was 22% and the “%Inh” value (TRPM6; [1]) was 0%. For the same compound, the “%Inh” value (TSSK1B; [1]) was 8% and the “%Inh” value (TSSK3; [1]) was 0%.
COc1cccc(NC(=O)NC2CCN(c3ccnc(Nc4ccc(F)cc4)n3)C2)c1 (centres unmarked) [GSK1379721] was tested, and the “%Inh” value (TAOK3) was 2%, the “%Inh” value (TBK1; [1]) was 16% and the “%Inh” value (TEC) was 0%. For the same compound, the “%Inh” value (TESK1) was 32%, the “%Inh” value (TGFBR1; [1]) was 15% and the “%Inh” value (TGFBR2) was 0%. For the same compound, the “%Inh” value (TIE1; [1]) was 0%, the “%Inh” value (TIE2) was 0% and the “%Inh” value (TLK1; [1]) was 6%. The “%Inh” value (TLK2) was 4%, the “%Inh” value (TNIK) was 0% and the “%Inh” value (TNK1) was 0%. The “%Inh” value (TNK2; [1]) was 0%, the “%Inh” value (TNNI3K; [1]) was 2% and the “%Inh” value (TRKA) was 42%. The “%Inh” value (TRKB; [1]) was 59%, the “%Inh” value (TRKC; [1]) was 80% and the “%Inh” value (TRPM6; [1]) was 26%. For the same compound, the “%Inh” value (TSSK1B; [1]) was 9% and the “%Inh” value (TSSK3; [1]) was 23%.
With COC(=O)c1c(-c2ccccc2)c2cc(OC)ccc2c(=O)n1Cc1ccccc1 the “%Inh” value (TAOK3) was 0%, the “%Inh” value (TBK1; [1]) was 0% and the “%Inh” value (TEC) was 14%. For the same compound, the “%Inh” value (TESK1) was 20%, the “%Inh” value (TGFBR1; [1]) was 17% and the “%Inh” value (TGFBR2) was 0%. The “%Inh” value (TIE1; [1]) was 3%, the “%Inh” value (TIE2) was 0% and the “%Inh” value (TLK1; [1]) was 23%. For the same compound, the “%Inh” value (TLK2) was 0%, the “%Inh” value (TNIK) was 1% and the “%Inh” value (TNK1) was 0%. The “%Inh” value (TNK2; [1]) was 0%, the “%Inh” value (TNNI3K; [1]) was 0% and the “%Inh” value (TRKA) was 0%. The “%Inh” value (TRKB; [1]) was 0%, the “%Inh” value (TRKC; [1]) was 0% and the “%Inh” value (TRPM6; [1]) was 11%. The “%Inh” value (TSSK1B; [1]) was 10% and the “%Inh” value (TSSK3; [1]) was 0%.
CSc1nn2c(=O)cc(N3CCOCC3)nc2n1Cc1cccc(C(F)(F)F)c1C [GSK2363608] was tested, and the “%Inh” value (TAOK3) was 0%, the “%Inh” value (TBK1; [2]) was 20% and 5% and the “%Inh” value (TEC) was 7%. The “%Inh” value (TESK1) was 19%, the “%Inh” value (TGFBR1; [2]) was 11% and 17% and the “%Inh” value (TGFBR2) was 0%. The “%Inh” value (TIE1; [2]) was 0% and 2%, the “%Inh” value (TIE2) was 0% and the “%Inh” value (TLK1; [2]) was 8% and 0%. The “%Inh” value (TLK2) was 0%, the “%Inh” value (TNIK) was 0% and the “%Inh” value (TNK1) was 0%. The “%Inh” value (TNK2; [2]) was 17% and 30%, the “%Inh” value (TNNI3K; [2]) was 1% and 10% and the “%Inh” value (TRKA) was 0%. The “%Inh” value (TRKB; [2]) was 0% and 3%, the “%Inh” value (TRKC; [2]) was 0% and 11% and the “%Inh” value (TRPM6; [2]) was 22% and 0%. The “%Inh” value (TSSK1B; [2]) was 18% and 77% and the “%Inh” value (TSSK3; [2]) was 18% and 6%.
Cc1cccc(-c2nc(C)cc(Nc3ccncc3)n2)n1 [GSK257997] was tested, and the “%Inh” value (TAOK3) was 0%, the “%Inh” value (TBK1; [1]) was 15% and the “%Inh” value (TEC) was 0%. The “%Inh” value (TESK1) was 15%, the “%Inh” value (TGFBR1; 1 µM) was 100% and the “%Inh” value (TGFBR2) was 4%. The “%Inh” value (TIE1; [1]) was 0%, the “%Inh” value (TIE2) was 8% and the “%Inh” value (TLK1; [1]) was 8%. For the same compound, the “%Inh” value (TLK2) was 0%, the “%Inh” value (TNIK) was 0% and the “%Inh” value (TNK1) was 0%. For the same compound, the “%Inh” value (TNK2; [1]) was 28%, the “%Inh” value (TNNI3K; [1]) was 0% and the “%Inh” value (TRKA) was 39%. The “%Inh” value (TRKB; [1]) was 0%, the “%Inh” value (TRKC; [1]) was 0% and the “%Inh” value (TRPM6; [1]) was 24%. The “%Inh” value (TSSK1B; [1]) was 3% and the “%Inh” value (TSSK3; [1]) was 17%.
